Source: PubChem
Platelet DG rel: platelet dense granule release activity; human platelet-rich plasma, SFLLRN dense granule ATP release, luminescence; inhibition, %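 (compounds screened at 7.5 µM in platelet-rich plasma)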; 300,000 tested, 0.22% active;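 active means mean replicate score, as percent of positive control, at or above 50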
Wee1 stabilizer: inhibitors of human Wee1 degradation | P30291 | HeLa Luc-Wee1K328M stability, luciferase luminescence; 100% = proteasome inhibitor MG132 effect | reporter increase, % at 5 µM | 220,000 tested, 1.2% active;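 active means activation above the mean of all tested compounds plus 3 SD, set per screening run, cut at about 8.8% in these data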;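 further: cells exposed to compound for 20 h before luminescence read; 0% = DMSO alone and 100% = MG132 at 30 µM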
Target sequence (P30291 whole entry K328M): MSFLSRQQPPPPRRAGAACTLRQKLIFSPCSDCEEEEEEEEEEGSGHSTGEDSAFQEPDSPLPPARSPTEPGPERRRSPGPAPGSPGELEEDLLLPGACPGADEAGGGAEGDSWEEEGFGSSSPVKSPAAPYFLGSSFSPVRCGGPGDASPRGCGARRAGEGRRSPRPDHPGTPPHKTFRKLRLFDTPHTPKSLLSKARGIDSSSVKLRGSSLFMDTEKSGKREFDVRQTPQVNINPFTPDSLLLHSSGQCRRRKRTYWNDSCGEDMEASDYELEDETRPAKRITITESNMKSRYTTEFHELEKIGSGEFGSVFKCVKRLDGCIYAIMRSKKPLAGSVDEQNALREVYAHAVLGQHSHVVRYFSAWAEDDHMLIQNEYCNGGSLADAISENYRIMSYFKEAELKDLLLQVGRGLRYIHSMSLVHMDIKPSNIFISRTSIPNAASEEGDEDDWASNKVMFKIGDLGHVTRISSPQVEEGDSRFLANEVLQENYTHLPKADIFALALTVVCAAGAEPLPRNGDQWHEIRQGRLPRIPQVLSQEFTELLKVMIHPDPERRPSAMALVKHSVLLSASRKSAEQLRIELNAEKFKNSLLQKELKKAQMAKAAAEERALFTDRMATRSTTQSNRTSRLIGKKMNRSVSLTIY
HIF activator: HIF pathway transcriptional activation; U2OS HRE-luciferase reporter, luminescence; normalized: DMSO 0%, desferrioxamine 100%; activation, % at 7.5 µM (by protocol); 300,000 tested, 0.32% active;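 active means mean activation of at least 10% of the iron chelator positive control signal, with at least half of replicates also reaching 10%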
aSyn 5UTR inh: MLPCN primary screen, SNCA 5' untranslated region; inhibition, % (tested at 7.5 µM); 300,000 tested, 0.82% active; alpha-synuclein 5'UTR reporter, inhibitor activity; in the data active means inhibition above about 60%;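 further: H4 neuroglioblastoma cells stably carrying SNCA 5'UTR luciferase fusion; 0% = DMSO wells and 100% = positive control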
KLF5 inh: kruppel-like factor 5 inhibition. 290,000 tested, 0.23% active. inhibition, % at 5 µM. DLD-1 KLF5 promoter-luciferase reporter, luminescence;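 active means inhibition above a per-plate limit of that plate's mean compound inhibition plus 3 SD, cut at about 60% in these data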;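 further: 0% = DMSO wells and 100% = LY294002 at 200 µM; higher means less KLF5 promoter-driven luciferase light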
Starred values were filed as active, the others as inactive; x = not tested or not shown. Most compounds without a hit are left out; they make up all but 2.1% or so of the library.

SMILES	Platelet DG rel	Wee1 stabilizer	HIF activator	aSyn 5UTR inh	KLF5 inh
CCOC(=O)COc1cccc2c(=O)n(CC(=O)NCCc3ccccc3)ccc12	-4.2	0.1	-0.4	-72.5	-10.3
Cc1cc(NC(=O)CSc2nc3c(c(=O)n2-c2ccc(Cl)cc2)SCC3)no1	12.0	0.5	45.0*	18.0	15.4
CC(C)(C)c1ccc(-c2cc(N)n[nH]2)cc1	1.9	1.5	-0.4	90.9*	-0.2
NC(=O)c1ccc(NC(=O)CCN=C2NS(=O)(=O)c3ccccc32)cc1	-0.2	x	0.3	11.0	x
COc1ccc(-c2cc(C(=O)N3CCCC(C(F)(F)F)C3)c3ccccc3n2)cc1OC (centres undefined)	9.1	x	0.3	15.1	x
Cc1ccsc1/C=N/NC(=O)c1cc(-c2ccncc2)nc2ccccc12	5.7	2.4	1.1	67.4*	61.2
CCC(C)NC(=O)CCn1ccc2cc(S(=O)(=O)N3CCCC3)ccc21 (centres undefined)	-2.1	x	-0.8	-1.3	-31.6
O=C1OCC2=C1C(c1ccc(F)cc1)CC(=O)N2c1ccccc1 (centres undefined)	-5.5	8.9*	-0.8	-2.7	-21.6
CN(C)CCCNc1cc(C(C)(C)C)nc2c(-c3ccc(Cl)cc3)cnn12	3.7	2.2	-5.0	108.0*	-24.2
O=C(O)c1ccc2c(c1)C(=O)N(c1cccc(-c3nc4ccccc4s3)c1)C2=O	-1.4	11.1*	0.3	-40.5	-100.9
CN(C(=O)OC(C)(C)C)c1ccc(-c2nc3ccccc3s2)cc1	16.8	x	-4.1	104.2*	x
O=S(=O)(c1ccc(S(=O)(=O)N(Cc2ccccc2)Cc2ccco2)cc1)N1CCCC1	-11.4	-1.8	0.1	27.7	-31.2
CCC1(c2ccc(F)cc2)NC(=O)N(CC(=O)NCC(=O)Nc2cccc(C)c2C)C1=O (centres undefined)	0.9	x	0.2	-16.2	x
Cc1ccc(C)c(C(=O)COC(=O)c2cccc(N3C(=O)c4c(C)nc5ccccc5c4C3=O)c2)c1	-9.4	9.0*	0.1	-44.2	-229.5
CCOc1ccc(C2C(C(=O)c3ccco3)=C(O)C(=O)N2CCCn2ccnc2)cc1 (centres undefined)	-3.2	-0.8	0.5	-34.9	-16.9
CC(=O)n1cc(N(C(=O)CCl)c2ccc([N+](=O)[O-])cc2)c2ccccc21	11.5	1.3	1.1	37.4	-13.6
O=C(NC1CCCc2ccccc21)c1ccccc1 (centres undefined)	1.6	2.9	-0.2	14.9	3.0
CCSc1nnc(NS(=O)(=O)c2ccc(OC)cc2)s1	1.5	0.6	-0.4	29.8	-8.5
NC(=S)NC(c1ccccc1)c1ccncc1 (centres undefined)	-4.3	x	-0.2	-3.5	x
Cc1ccc(C(C)C)cc1OCC(=O)Nc1ccc(N2CCCCC2)cc1	-2.8	x	-2.7	11.8	x
COc1ccc(C(=O)Nc2ccccc2C(=O)N/N=C/c2ccco2)cc1	78.5*	0.1	1.1	-78.8	-12.3
COc1ccc(-c2csc(-c3ccc(C(=O)O)cc3)n2)cc1	3.0	10.0*	1.0	-160.5	-117.2
Cc1cccnc1NC(=S)NC(=O)c1cccs1	-5.3	12.6*	3.8	-398.5	-42.3
COc1ccc(/C=N/Nc2cc(C)nc3ccc(Br)cc23)cc1	-12.5	x	-11.1	99.9*	-54.8
Cc1cc(C(=O)Nc2cccc(C(=O)O)c2)oc1C	13.2	-1.3	-3.0	87.4*	-1.9
SMILES	Platelet DG rel	Wee1 stabilizer	HIF activator	aSyn 5UTR inh	KLF5 inh
CC(C)NC(=O)c1ccccc1NC(=O)/C=C/c1cccc([N+](=O)[O-])c1	-9.2	2.9	-1.1	63.0*	-16.0
CC(C)Cc1nnc(NC(=O)c2cc(-c3ccccc3)nc3ccccc23)s1	-2.6	2.2	0.3	11.6	-28.0
Cc1cc(=O)oc2cc(NC(=O)c3cccc(S(=O)(=O)N(C)C)c3)ccc12	-3.9	x	2.8	-111.5	-190.4
COc1cccc(-c2nc(CS(=O)(=O)CC(=O)Nc3c(C)cccc3C)c(C)o2)c1	3.4	-1.6	-0.2	2.3	-25.9
CCc1ccc(-c2nc(-c3ccncc3)no2)cc1	x	5.6	x	x	-119.2
O=C(CCCc1ccccc1)Nc1cccc2c1CCCC2	4.2	10.8*	0.3	10.5	-14.7
COc1ccc(/C=N\n2nnc3ccccc32)cc1	22.6	-0.8	-33.8	72.9*	-111.2
CN(C)CCNC(=O)c1cc2c(s1)-c1ccc(Cl)cc1SC2	-2.5	x	-6.3	100.5*	-42.6
CC[C@@H](C(=O)[C@@H](C)[C@@H](O)[C@H](C)CCc1ccc(C)c(O)c1C(=O)O)[C@H]1O[C@](CC)([C@H]2CC[C@](O)(CC)[C@H](C)O2)C[C@@H]1C	-0.3	x	0.1	100.1*	31.5
O=C(O)Cc1ccccc1C(=O)O	-0.1	-2.7	0.0	-1.0	-23.3
Cc1ccc(Cc2nc(-c3ccncc3)no2)cc1	11.5	9.7*	0.5	-16.0	-38.4
C=CCNC(=O)CC1C(=O)NCCN1Cc1ccc(-c2ccccc2)cc1 (centres undefined)	-4.2	10.8*	0.1	-2.9	3.4
CCN(CC)c1ccc(/C=N/Nc2nc(C)cc(=O)[nH]2)c(O)c1	-6.3	-2.3	56.8*	95.4*	-3.7
O=C(CSc1n[nH]c(-c2ccccn2)n1)Nc1ccc(F)cc1	-5.4	x	-0.2	72.8*	22.4
Cc1c(NC(=O)COC(=O)C2=COCCO2)cccc1[N+](=O)[O-]	5.6	x	0.8	4.0	x
COc1ccc(/C=N/Nc2nc(=O)[nH]nc2C)cc1OC	10.7	2.5	-0.3	6.8	-28.7
COc1ccc(C(=O)Nc2ccc(NC(=O)c3cc(OC)c(OC)c(OC)c3)cn2)cc1	0.5	x	-0.3	-26.7	-21.1
COc1ccccc1CNC(=O)CCCC(=O)n1ncc2cc(C)ccc21	-2.5	x	0.1	-4.9	-26.5
COc1cc(OC)cc(C(=O)NC(=S)Nc2ccc(NC(=O)c3ccco3)cc2)c1	4.4	2.3	0.0	-7.3	-44.3
O=C(Nc1cccc(S(=O)(=O)NCc2ccco2)c1)c1cc(-c2ccc(F)cc2)nc2ccccc12	6.1	9.2*	0.1	-39.2	-11.9
Cc1cccc(CS(=O)(=O)c2ncc(Cl)c(C(=O)NCc3ccccc3)n2)c1	8.1	x	6.1	63.8*	6.9
COc1ccc(N2CCN(S(=O)(=O)c3c(C)nc4sccn4c3=O)CC2)cc1	94.8*	x	-0.2	20.3	3.9
COc1cccc(CNC(=O)c2cc(COc3c(F)cccc3F)on2)c1	0.9	9.8*	1.1	-35.4	-19.9
CN(C)C(CNC(=S)Nc1ccc(F)cc1)c1cccnc1 (centres undefined)	-0.5	10.2*	0.2	-5.0	5.9
CCC(C)c1ccccc1OCC(=O)NN1C(=O)c2ccccc2C1=O (centres undefined)	3.4	x	-2.4	-11.7	-16.2
CC1Cc2cc(S(=O)(=O)NCCc3ccccc3)ccc2N1C(=O)C1CC1 (centres undefined)	-3.3	x	-0.2	0.6	-2.9
